# Results: PubChem BioAssay (EPA / NIEHS)
# Calls of active or inactive are those of the source. How the source made its calls: active means hit-call score of the fitted dose curve at least 0.9, where 1 is the maximum; inactive means score below 0.9.
# Experiments:
# Conditions in all cases: mRNA level, 48 h; actives raise or lower the signal
# [1] = read-out: matrix metalloproteinase-10 (MMP10), MMP10 (gene 4319); experiment: LTEA_HepaRG_MMP10: Life Technologies and Expression Analysis (LTEA) Assay for matrix metalloproteinase-10 (MMP10) using HepaRG (AID 2283517)
# In short: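 Transcript levels come from Fluidigm qRT-PCR normalized to three housekeeping genes, with curves fitted bidirectionally against 0.5% DMSO. Human HepaRG cells were dosed for 48 hours at concentrations up to 100 uM.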
# [2] = read-out: MYC, MYC (gene 4609); experiment: LTEA_HepaRG_MYC: Life Technologies and Expression Analysis (LTEA) Assay for MYC using HepaRG (AID 2283518)
# In short: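 Expression changes were scored by TaqMan qRT-PCR with ACTB, GAPDH and POLR2A normalization. Cultures in serum-free induction medium received duplicate 8-point concentration series, highest 100 uM, for 48 h; DMSO (0.5%) served as baseline.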
# [3] = read-out: matrix metalloproteinase-3 (MMP3), MMP3 (gene 4314); experiment: LTEA_HepaRG_MMP3: Life Technologies and Expression Analysis (LTEA) Assay for matrix metalloproteinase-3 (MMP3) using HepaRG (AID 2283519)
# In short: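 qRT-PCR read-out of MMP3 mRNA (normalised to three housekeeping genes) in HepaRG liver cells after 48 h chemical exposure; 8-point half-log series, top 100 uM, 0.5% DMSO vehicle. Bidirectional curve fitting against DMSO baseline.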
# [4] = read-out: Paternally Expressed 10 (PEG10), PEG10 (gene 23089); experiment: LTEA_HepaRG_PEG10: Life Technologies and Expression Analysis (LTEA) Assay for Paternally Expressed 10 (PEG10) using HepaRG (AID 2283520);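 on AC50: PEG10 transcript by qRT-PCR normalised to ACTB GAPDH and POLR2A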
# In short: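 qRT-PCR read-out: PEG10 mRNA normalised to three housekeeping genes, fitted bidirectionally against 0.5% DMSO vehicle. HepaRG cells received test chemicals for 48 h in serum-free induction medium, 8 points, top 100 uM, half-log steps.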
# [5] = read-out: Nuclear factor NF-kappa-B p105 subunit (Homo sapiens) (UniProt P19838); experiment: LTEA_HepaRG_NFKB1: Life Technologies and Expression Analysis (LTEA) Assay for Nuclear Factor Kappa B Subunit 1 (NFKB1) using HepaRG (AID 2283521);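 further: TaqMan qRT-PCR transcript normalised to ACTB GAPDH and POLR2A housekeeping genes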
# In short: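 Differentiated human HepaRG cells in serum-free induction medium with 0.5% DMSO were exposed for 48 h to eight half-log concentrations, top 100 uM, in duplicate. NFKB1 mRNA measured by Fluidigm TaqMan qRT-PCR, normalised to ACTB, GAPDH and POLR2A; bidirectional fit versus DMSO.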
# [6] = read-out: Protein phosphatase 2A (PPP2R4), PTPA (gene 5524); experiment: LTEA_HepaRG_PPP2R4: Life Technologies and Expression Analysis (LTEA) Assay for Protein phosphatase 2A (PPP2R4) using HepaRG (AID 2283522)
# In short: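 HepaRG, 48 h exposure, 8-pt half-log series from 100 uM, 0.5% DMSO vehicle, duplicates. Readout: PPP2R4 mRNA, Fluidigm qRT-PCR, housekeeping-normalized. Bidirectional curve fit vs DMSO baseline.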
# [7] = read-out: Phosphatase and tensin (PTEN), PTEN (gene 5728); experiment: LTEA_HepaRG_PTEN: Life Technologies and Expression Analysis (LTEA) Assay for Phosphatase and tensin (PTEN) using HepaRG (AID 2283523)
# In short: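 HepaRG, 48 h exposure, 8-pt half-log series from 100 uM top, 0.5% DMSO vehicle, duplicates. Readout: Fluidigm qRT-PCR of PTEN transcript; housekeeping normalization (ACTB, GAPDH, POLR2A). Gain or loss fitted relative to DMSO baseline.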
# [8] = read-out: solute carrier (SLC22A1), SLC22A1 (gene 6580); experiment: LTEA_HepaRG_SLC22A1: Life Technologies and Expression Analysis (LTEA) Assay for solute carrier (SLC22A1) using HepaRG (AID 2283524)
# In short: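 qRT-PCR readout (TaqMan, Fluidigm arrays) of SLC22A1 transcript, normalized to three housekeeping genes; bidirectional curve fit relative to 0.5% DMSO vehicle. Differentiated human HepaRG cells, 48 h chemical exposure, top concentration 100 uM, half-log steps, eight points.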
# [9] = read-out: Pyruvate Dehydrogenase Kinase 4 (PDK4), PDK4 (gene 5166); experiment: LTEA_HepaRG_PDK4: Life Technologies and Expression Analysis (LTEA) Assay for Pyruvate Dehydrogenase Kinase 4 (PDK4) using HepaRG (AID 2283525)
# In short: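 HepaRG (human liver line), 48 h chemical exposure, 8-pt half-log CRC top 100 uM, 0.5% DMSO vehicle, duplicates. Readout: TaqMan qRT-PCR of PDK4 mRNA, housekeeping-normalized; gain/loss fit relative to DMSO baseline.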
# [10] = read-out: NAD(P)H dehydrogenase [quinone] 1 (NQO1), NQO1 (gene 1728); experiment: LTEA_HepaRG_NQO1: Life Technologies and Expression Analysis (LTEA) Assay for NAD(P)H dehydrogenase [quinone] 1 (NQO1) using HepaRG (AID 2283526)
# In short: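 qRT-PCR read-out (Fluidigm TaqMan), normalized to three housekeeping genes, after 48 h chemical exposure of HepaRG cells. Concentrations: eight points, top 100 uM, half-log steps, 0.5% DMSO vehicle. Gain or loss of signal fitted relative to DMSO.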
# [11] = read-out: Nuclear factor erythroid 2-related factor 2 (Homo sapiens) (UniProt Q16236); experiment: LTEA_HepaRG_NFE2L2: Life Technologies and Expression Analysis (LTEA) Assay for Nuclear factor erythroid 2-related factor 2 (NFE2L2) Transcription Factor using HepaRG (AID 2283527);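 further: TaqMan qRT-PCR transcript level normalised to ACTB GAPDH and POLR2A housekeeping genes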
# In short: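 HepaRG, 48 h dosing, 8-pt half-log series from 100 uM in 0.5% DMSO, duplicates. Read-out: NFE2L2 mRNA by qRT-PCR (ACTB/GAPDH/POLR2A normalization). Bidirectional curve fit vs DMSO baseline.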
# [12] = read-out: succinate dehydrogenase complex iron sulfur subunit B (SDHB), SDHB (gene 6390); experiment: LTEA_HepaRG_SDHB: Life Technologies and Expression Analysis (LTEA) Assay for succinate dehydrogenase complex iron sulfur subunit B (SDHB) using HepaRG (AID 2283528)
# In short: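 HepaRG cells (~100,000/well, plated 48 h) exposed in duplicate for 48 h in serum-free induction medium to 8-point half-log series from 100 uM in 0.5% DMSO; mRNA by qRT-PCR normalised to ACTB, GAPDH, POLR2A; bidirectional fit versus DMSO.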
# [13] = read-out: Signal transducer and activator of transcription 3 (Homo sapiens) (UniProt P40763); experiment: LTEA_HepaRG_STAT3: Life Technologies and Expression Analysis (LTEA) Assay for Signal transducer and activator of transcription (STAT3) using HepaRG (AID 2283529)
# In short: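 HepaRG, 48 h exposure, 8-pt half-log series (top 100 uM), 0.5% DMSO vehicle, duplicates. Readout: STAT3 transcript by Fluidigm qRT-PCR, housekeeping-normalized; bidirectional fit vs DMSO baseline.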
# [14] = read-out: solute carrier (SLCO1B1), SLCO1B1 (gene 10599); experiment: LTEA_HepaRG_SLCO1B1: Life Technologies and Expression Analysis (LTEA) Assay for solute carrier (SLCO1B1) using HepaRG (AID 2283530)
# In short: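 Human HepaRG cultures treated for 48 h with an eight-concentration half-log series topping at 100 uM; SLCO1B1 measured by qRT-PCR and fitted bidirectionally relative to DMSO.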
# [15] = read-out: sulfotransferase 2A1 (SULT2A1), SULT2A1 (gene 6822); experiment: LTEA_HepaRG_SULT2A1: Life Technologies and Expression Analysis (LTEA) Assay for sulfotransferase 2A1 (SULT2A1) using HepaRG (AID 2283531)
# In short: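 Gene-expression endpoint in a human liver cell line: SULT2A1 mRNA change after 48 h chemical treatment, curves fitted in both directions relative to 0.5% DMSO vehicle. Concentrations spanned eight half-log steps from 100 uM.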
# [16] = read-out: Transforming Growth Factor (TGFA), TGFA (gene 7039); experiment: LTEA_HepaRG_TGFA: Life Technologies and Expression Analysis (LTEA) Assay for Transforming Growth Factor (TGFA) using HepaRG (AID 2283532)
# In short: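 qRT-PCR read-out of TGFA transcript, normalized to three housekeeping genes, fitted bidirectionally against 0.5% DMSO baseline. Human HepaRG cultures received chemicals for 48 h at eight half-log concentrations, top 100 uM.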
# [17] = read-out: Transforming Growth Factor (TGFB1), TGFB1 (gene 7040); experiment: LTEA_HepaRG_TGFB1: Life Technologies and Expression Analysis (LTEA) Assay for Transforming Growth Factor (TGFB1) Transporter using HepaRG (AID 2283533)
# In short: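 Eight-point concentration-response (max 100 uM, half-log) in HepaRG under serum-free induction conditions, 48 h. TGFB1 mRNA by qRT-PCR, housekeeping-normalized.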
# [18] = read-out: TIMP1, TIMP1 (gene 7076); experiment: LTEA_HepaRG_TIMP1: Life Technologies and Expression Analysis (LTEA) Assay for TIMP1 using HepaRG (AID 2283534)
# In short: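 TIMP1 induction or repression in HepaRG cells after 48 h chemical exposure (eight concentrations, highest 100 uM), assessed by normalized qRT-PCR with bidirectional fitting to DMSO controls.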
# [19] = read-out: Tumor necrosis factor receptor 1 (TNFRSF1A), TNFRSF1A (gene 7132); experiment: LTEA_HepaRG_TNFRSF1A: Life Technologies and Expression Analysis (LTEA) Assay for Tumor necrosis factor receptor 1 (TNFRSF1A) using HepaRG (AID 2283535)
# In short: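 Assay uses 48 h chemical treatment of differentiated HepaRG monolayers, tested in duplicate at eight concentrations from 100 uM downward in 0.5% DMSO. mRNA is normalized to ACTB, GAPDH and POLR2A, with induction or suppression fitted relative to vehicle.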
# [20] = read-out: Thyroid Hormone Responsive (THRSP), THRSP (gene 7069); experiment: LTEA_HepaRG_THRSP: Life Technologies and Expression Analysis (LTEA) Assay for Thyroid Hormone Responsive (THRSP) using HepaRG (AID 2283536)
# In short: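 qRT-PCR read-out (Fluidigm TaqMan), housekeeping-normalized (ACTB/GAPDH/POLR2A). HepaRG, 48 h chemical exposure, 8-pt half-log series from 100 uM in 0.5% DMSO, duplicates. Bidirectional curve fit vs 0.5% DMSO baseline.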
# Nuclear factor NF-kappa-B p105 subunit (Homo sapiens), sequence (P19838 whole entry, looked up): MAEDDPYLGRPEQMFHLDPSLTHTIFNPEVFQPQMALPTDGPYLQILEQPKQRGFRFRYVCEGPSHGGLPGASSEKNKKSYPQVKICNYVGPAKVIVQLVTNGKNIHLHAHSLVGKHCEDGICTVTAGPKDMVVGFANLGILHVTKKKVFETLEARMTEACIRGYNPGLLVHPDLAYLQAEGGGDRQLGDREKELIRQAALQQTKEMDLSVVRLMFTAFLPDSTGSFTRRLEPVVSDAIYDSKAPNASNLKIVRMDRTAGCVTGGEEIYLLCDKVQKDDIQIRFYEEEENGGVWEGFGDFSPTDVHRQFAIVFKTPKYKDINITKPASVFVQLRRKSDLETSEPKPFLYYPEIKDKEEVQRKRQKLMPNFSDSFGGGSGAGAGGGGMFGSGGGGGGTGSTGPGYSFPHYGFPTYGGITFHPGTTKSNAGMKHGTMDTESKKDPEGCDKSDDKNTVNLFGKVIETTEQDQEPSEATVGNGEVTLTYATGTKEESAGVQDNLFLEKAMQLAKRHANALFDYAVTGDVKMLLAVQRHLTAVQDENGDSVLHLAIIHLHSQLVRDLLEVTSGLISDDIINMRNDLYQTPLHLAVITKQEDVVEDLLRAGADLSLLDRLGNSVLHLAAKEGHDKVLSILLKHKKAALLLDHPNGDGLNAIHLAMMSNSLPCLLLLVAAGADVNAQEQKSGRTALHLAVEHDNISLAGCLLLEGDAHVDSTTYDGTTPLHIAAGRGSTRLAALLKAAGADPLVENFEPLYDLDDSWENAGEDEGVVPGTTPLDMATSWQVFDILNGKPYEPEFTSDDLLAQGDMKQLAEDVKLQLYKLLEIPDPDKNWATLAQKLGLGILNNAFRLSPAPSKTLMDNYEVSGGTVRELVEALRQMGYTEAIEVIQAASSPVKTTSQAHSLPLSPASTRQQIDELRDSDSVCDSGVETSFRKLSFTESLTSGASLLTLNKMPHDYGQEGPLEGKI
# Signal transducer and activator of transcription 3 (Homo sapiens), sequence (P40763 whole entry, looked up): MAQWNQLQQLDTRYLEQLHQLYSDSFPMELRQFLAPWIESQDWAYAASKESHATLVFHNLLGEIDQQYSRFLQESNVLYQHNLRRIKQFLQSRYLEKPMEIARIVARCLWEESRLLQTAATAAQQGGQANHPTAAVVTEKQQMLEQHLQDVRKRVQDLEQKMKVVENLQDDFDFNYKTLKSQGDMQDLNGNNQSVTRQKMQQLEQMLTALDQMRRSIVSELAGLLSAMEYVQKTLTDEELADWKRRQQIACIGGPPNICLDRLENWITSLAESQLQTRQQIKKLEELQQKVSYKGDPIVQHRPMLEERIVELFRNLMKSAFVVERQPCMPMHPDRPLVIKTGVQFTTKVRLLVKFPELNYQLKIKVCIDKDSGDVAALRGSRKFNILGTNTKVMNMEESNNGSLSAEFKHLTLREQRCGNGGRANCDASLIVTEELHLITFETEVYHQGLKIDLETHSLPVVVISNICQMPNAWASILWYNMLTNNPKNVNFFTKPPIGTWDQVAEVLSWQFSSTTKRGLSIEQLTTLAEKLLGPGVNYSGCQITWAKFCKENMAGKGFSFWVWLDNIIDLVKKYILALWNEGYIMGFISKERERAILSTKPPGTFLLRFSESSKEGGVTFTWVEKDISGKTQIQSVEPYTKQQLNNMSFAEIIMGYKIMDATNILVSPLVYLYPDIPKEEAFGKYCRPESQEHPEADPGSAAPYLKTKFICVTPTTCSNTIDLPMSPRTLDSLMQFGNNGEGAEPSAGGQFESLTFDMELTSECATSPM
# Nuclear factor erythroid 2-related factor 2 (Homo sapiens), sequence (Q16236 whole entry, looked up): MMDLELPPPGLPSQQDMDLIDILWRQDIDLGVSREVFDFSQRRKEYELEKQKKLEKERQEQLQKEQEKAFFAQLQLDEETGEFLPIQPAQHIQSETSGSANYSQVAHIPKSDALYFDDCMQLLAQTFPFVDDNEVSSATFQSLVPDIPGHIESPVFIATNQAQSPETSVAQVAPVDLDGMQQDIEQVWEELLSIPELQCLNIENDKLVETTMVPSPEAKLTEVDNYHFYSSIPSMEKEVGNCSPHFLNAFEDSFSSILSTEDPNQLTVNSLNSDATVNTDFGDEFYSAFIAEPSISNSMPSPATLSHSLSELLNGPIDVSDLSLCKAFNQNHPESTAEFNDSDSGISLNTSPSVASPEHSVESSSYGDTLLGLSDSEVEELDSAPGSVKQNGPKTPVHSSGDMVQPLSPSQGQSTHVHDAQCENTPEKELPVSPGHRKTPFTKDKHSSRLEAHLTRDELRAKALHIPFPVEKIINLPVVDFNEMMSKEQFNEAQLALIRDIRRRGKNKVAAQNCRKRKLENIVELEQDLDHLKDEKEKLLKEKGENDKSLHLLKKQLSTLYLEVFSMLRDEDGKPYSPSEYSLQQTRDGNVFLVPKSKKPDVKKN
smiles,measurement,setting,value
O=C1CCC(N2C(=O)c3ccccc3C2=O)C(=O)N1 (stereo not given),outcome,[1],inactive
same,outcome,[2],inactive
same,outcome,[3],inactive
same,outcome,[4],inactive
same,outcome,[5],inactive
same,outcome,[6],inactive
same,outcome,[7],inactive
same,outcome,[8],inactive
same,outcome,[9],inactive
same,outcome,[10],inactive
same,outcome,[11],inactive
same,outcome,[12],inactive
same,outcome,[13],inactive
same,outcome,[14],inactive
same,outcome,[15],inactive
same,outcome,[16],inactive
same,outcome,[17],inactive
same,outcome,[18],inactive
same,outcome,[19],inactive
same,outcome,[20],inactive
Nc1cccc(N)c1,outcome,[1],inactive
same,outcome,[2],inactive
same,outcome,[3],inactive
same,outcome,[4],inactive
same,outcome,[5],inactive
same,outcome,[6],inactive
same,outcome,[7],inactive
same,outcome,[8],inactive
same,outcome,[9],inactive
same,outcome,[10],inactive
same,outcome,[11],inactive
same,outcome,[12],inactive
same,outcome,[13],inactive
same,outcome,[14],inactive
same,outcome,[15],inactive
same,outcome,[16],inactive
same,outcome,[17],inactive
same,outcome,[18],inactive
same,outcome,[19],inactive
same,outcome,[20],inactive
Nc1ccc(Nc2ccccc2)cc1,outcome,[1],inactive
same,outcome,[2],inactive
same,outcome,[3],inactive
same,AC50,[4],79.9 µM (active)
same,outcome,[5],inactive
same,outcome,[6],inactive
same,outcome,[7],inactive
same,outcome,[8],inactive
same,outcome,[9],inactive
same,outcome,[10],inactive
same,outcome,[11],inactive
same,outcome,[12],inactive
same,outcome,[13],inactive
same,AC50,[14],35.4 µM (active)
same,outcome,[15],inactive
same,outcome,[16],inactive
same,outcome,[17],inactive
same,outcome,[18],inactive
same,outcome,[19],inactive
same,outcome,[20],inactive
CCOC(=O)COc1ccc2c(c1)CC(NCC(O)c1cccc(Cl)c1)CC2 (stereo not given),outcome,[1],inactive
same,outcome,[2],inactive
same,outcome,[3],inactive
same,outcome,[4],inactive
same,outcome,[5],inactive
same,outcome,[6],inactive
same,outcome,[7],inactive
same,outcome,[8],inactive
same,outcome,[9],inactive
same,outcome,[10],inactive
same,outcome,[11],inactive
same,outcome,[12],inactive
same,outcome,[13],inactive
same,outcome,[14],inactive
same,outcome,[15],inactive
same,outcome,[16],inactive
same,outcome,[17],inactive
same,outcome,[18],inactive
same,outcome,[19],inactive
same,outcome,[20],inactive
O=c1[nH]c2ccc(S(=O)CCN3CCC(Cc4ccc(F)cc4)CC3)cc2o1 (stereo not given),outcome,[1],inactive
same,AC50,[2],17.3 µM (active)
same,outcome,[3],inactive
same,AC50,[4],50 µM (active)
same,outcome,[5],inactive
same,outcome,[6],inactive
same,outcome,[7],inactive
same,AC50,[8],67.2 µM (active)
same,AC50,[9],14.7 µM (active)
same,outcome,[10],inactive
same,outcome,[11],inactive
same,AC50,[12],50 µM (active)
same,outcome,[13],inactive
same,outcome,[14],inactive
same,outcome,[15],inactive
same,outcome,[16],inactive
same,outcome,[17],inactive
same,outcome,[18],inactive
same,outcome,[19],inactive
same,AC50,[20],85.5 µM (active)
C=CCCCCCCCCC(=O)O,outcome,[1],inactive
same,outcome,[2],inactive
same,outcome,[3],inactive
same,outcome,[4],inactive
same,outcome,[5],inactive
same,outcome,[6],inactive
same,AC50,[7],0.00821 µM (active)
same,outcome,[8],inactive
same,outcome,[9],inactive
same,outcome,[10],inactive
same,outcome,[11],inactive
same,outcome,[12],inactive
same,outcome,[13],inactive
same,outcome,[14],inactive
same,outcome,[15],inactive
same,outcome,[16],inactive
same,outcome,[17],inactive
same,outcome,[18],inactive
same,outcome,[19],inactive
same,outcome,[20],inactive
